Test results: the OligoGym collection

The sequences below were run against OSBP2 (assay: pooled miR-30 sensor sort-seq; sequence = guide strand). Settings: shRNA.

First: TTGATCATAGCATTGGATGTGA
Second: TTCTCTTCCTCCGAGCTGCAGC
The sensor-assay potency score (higher = more potent) of the first is higher: 0.46 for the first, -0.929 for the second.

Compared with TACACTGTCTTCTGCTTCCCGT, TTCAGTACTAAATTGAGTGCAT is higher in sensor-assay potency score (higher = more potent): -0.671 for the first, 0.314 for the second.

Going from ATCTAGTACATTGTCTGCTGAG to TTGCCCAGCACGAACCAGCGGC, the sensor-assay potency score (higher = more potent) falls from -0.399 to -0.788.

Compared with TCTAGTACATTGTCTGCTGAGC, TAAGTGGATGGCACCTAGCGGC is higher in sensor-assay potency score (higher = more potent): -0.715 for the first, -0.606 for the second.

Going from TTGGAGAACACGTAGTGCGCAG to TTGACTTTGGATGAACCCTTGG, the sensor-assay potency score (higher = more potent) falls from -0.163 to -0.284.

First: TAGGAGGACACAGAGAAGGCGG
Second: TTGTGAACAGTTGAGGTGCTCT
The sensor-assay potency score (higher = more potent) of the first is higher: -0.227 for the first, -0.621 for the second.

The sequences below were run against OSBPL11 in the same assay as above. Settings: shRNA.

Compared with TAAATTAGTTCTTTTGCTCAGT, TTGTGCTTTACTTCAGCTGTAA is lower in sensor-assay potency score (higher = more potent): -0.186 for the first, -0.271 for the second.

Going from TATACTTCATTAAATAGCCATA to TTACACACATCTTCCTCTCTGT, the sensor-assay potency score (higher = more potent) rises from -1.62 to 0.858.
